The values that follow come from PubChem BioAssay (Tox21).

The structures appear in SMILES notation. The source made the active and inactive calls. Calls follow the shape of the dose curve; as a rule, active = well fitted curve in the direction sought with a large enough effect in the repeat runs; inconclusive = weak or mixed curves; inactive = flat fitted curve, though single readings scatter.

A short description of this experiment: qHTS assay to test for compound auto fluorescence at 460 nm (blue) in HEK293 cells (AID 720678). The settings on record: blue autofluorescence 405/460 nm; series mostly up to 91.3 µM. The text has this: National Center for Advancing Translational Sciences [NCATS]
NIH Chemical Genomics Center [NCGC]
U.S. Environmental Protection Agency [EPA]
National Institutes of Environmental Health Sciences [NIEHS]
National Toxicology Program [NTP]
U.S. Food and Drug Administration [FDA]
Compound auto fluorescence often interferes with screening of the compound library against various biological targets and signaling pathways. Some of these compounds may have fluorophoric properties. Such properties may interfere with the assay outputs resulting in false positives and/or negatives. To decrease such complications and ensure the compound activities are relevant in terms of biological response, the Tox21 10K compound library was screened for auto fluorescence.
From the fluorophores used as reporter signals in our screening assays, the auto fluorescence equivalencies of compounds against three fluorophores have been evaluated: Triamterene, Fluorescein and Rose Bengal sodium for blue, green and red fluorescence, respectively. The fluorescence intensities were measured using Excitation/Emission wavelengths at 405/460nm, 485/535nm and 540/590nm for blue, green and red labels, respectively. This assay includes the blue fluorescence data.
Tox21 Assay Protocol Summary:
2,000 HEK293 cells in 5 uL of culture medium containing 10% dialyzed FBS per well were dispensed into black wall/clear bottom 1536-well plates using a Multidrop Combi Dispenser (Thermo Scientific). The assay plates were incubated for 4-5 hr at 37C to allow cell attachment to the well bottom, followed by the transfer of 23 nL compound or DMSO vehicle by a pintool work station (Kalypsys, San Diego, CA). After the assay plates were incubated overnight at 37C and 5% CO2, fluorescence intensities in the assay plates were measured by an Envision (PerkinElmer, Shelton, CT) plate reader using three labels for measuring blue, green and red fluorescence at […] 460, 535 and 590nm respectively.
`Nc1ccc(S(=O)(=O)c2ccc(N)cc2)cc1`: the compound was called inactive.

Consider `O=C(O)c1cccnc1`, for which the call was inactive.

For `Cc1cn([C@H]2C[C@H](N=[N+]=[N-])[C@@H](CO)O2)c(=O)[nH]c1=O`, the outcome was inactive.

For `C1N2CN3CN1CN(C2)C3`, the outcome was inactive.

In the case of `CCCCC1C(=O)N(c2ccccc2)N(c2ccccc2)C1=O`, the compound was classed as inactive.

As to `Cc1ccc(S(=O)(=O)NC(=O)NN2CCCCCC2)cc1`, the compound was classed as inactive.

Turning to `Cc1cc(=O)[nH]c(=S)[nH]1`, the call was inactive.

Regarding `Cc1ccccc1C(OCCN(C)C)c1ccccc1` (stereo not given), the compound was called inactive.

In the case of `Cc1ccc(O)cc1`, the compound was called inactive.

With `Cn1cc[nH]c1=S`, the result was inactive.

With `CC(O)C(=O)O` (stereo not given), the compound was called inactive.

Take `O=c1ccc2ccccc2o1`: the result was inactive.

For the compound `Nc1ccc(C(=O)O)cc1`, the result was inactive.

On to `c1ccc2[nH]ccc2c1`, for which the result was inactive.

Consider `Cc1ccc(C)c(OCCCC(C)(C)C(=O)O)c1`, for which the call was inactive.

Take `O=C(O)CCCCCCCC(=O)O`: the compound was called inactive.

In the case of `CCCCC(CC)COC(=O)/C=C/c1ccc(OC)cc1` (stereo not given), the outcome was inactive.

Regarding `CC(=O)OCC(COC(C)=O)OC(C)=O`, the result was inactive.

Regarding `NC(=O)NC1NC(=O)NC1=O` (stereo not given), the compound was called inactive.

For the compound `CC(C)(Oc1ccc(C2CC2(Cl)Cl)cc1)C(=O)O` (stereo not given), the result was inactive.

In the case of `Cn1c(=O)c2[nH]cnc2n(C)c1=O`, the compound was called inactive.

For the compound `CCCC(CCC)C(=O)O`, the outcome was inactive.

In the case of `COc1c2occc2cc2ccc(=O)oc12`, the result was inactive.

`CCCC(O)C(CC)CO` (stereo not given): the compound was classed as inactive.

In the case of `O=C(O)CCCCC(=O)O`, the outcome was inactive.

For the compound `Nc1ccc(O)c(C(=O)O)c1`, the call was inactive.

For the compound `Cc1noc(NS(=O)(=O)c2ccc(N)cc2)c1C`, the result was inactive.

Consider `CC(=O)NS(=O)(=O)c1ccc(N)cc1`, for which the call was inactive.

On to `O=C(c1ccccc1)c1ccccc1`, for which the outcome was inactive.

Consider `CCCN(CCC)S(=O)(=O)c1ccc(C(=O)O)cc1`, for which the outcome was inactive.

`O=C1CN(/N=C/c2ccc([N+](=O)[O-])o2)C(=O)N1`: the result was inactive.

In the case of `CCCCOC(=O)CC(CC(=O)OCCCC)(OC(C)=O)C(=O)OCCCC`, the compound was called inactive.

For the compound `O=S(=O)(O)NC1CCCCC1`, the compound was called inactive.

`O=S(=O)(O)c1ccc2cc(O)ccc2c1`: the call was inactive.

Consider `NC(=O)c1cnccn1`, for which the compound was classed as inactive.

Take `NC(N)=NC(=O)c1nc(Cl)c(N)nc1N`: the compound was called inactive.

On to `NNC(=O)c1ccncc1`, for which the compound was called inactive.

Take `CNC[C@H](O)c1cccc(O)c1`: the outcome was inactive.

Take `CC(O)CO` (stereo not given): the compound was called inactive.

`OCCc1ccccc1`: the compound was classed as inactive.
